# Data from PubChem BioAssay AID1063 (University of Pittsburgh Molecular Library Screening Center, 2008).
# The campaign covered roughly 200,000 compounds. About 18,000 (9%) were called active. This is one part of a sample in which actives are shown more often than they occur. Unmarked numbers belong to inactive results. Cut-off read from the data, not from the text of the source: active = inhibition above about 50%; inactive = the rest.
# Assay: antileishmanial activity against promastigotes – primary screen (AID 1063);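 note: promastigotes grown with compound for 44 hours at 28 °C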
# Conditions: Leishmania major promastigotes, resazurin fluorescence viability; at 10 µM; hits give high values
row,SMILES,inhibition
1,CCCCN(CC)CCCNC(=O)CS(=O)(=O)Cc1nc(-c2cccc(OC)c2)oc1C,72.4% (active)
2,N/C(=N\OC(=O)CCCC(=O)O)c1ncc(C(F)(F)F)cc1Cl,-0.94%
3,CNS(=O)(=O)c1ccc(N2CCCC2=O)c([N+](=O)[O-])c1,-4.3%
4,COC(=O)C[n+]1cccc2ccccc21,28.5%
5,Cc1ccc(NC(=O)CCN2CCc3ccccc3C2)cc1,5.9%
6,CC1CCCCC1NC(=O)CO/N=C/c1ccc(OC(F)F)cc1 (centres undefined),13.4%
7,CCCCCc1ccc(-c2ccc(OCC)cc2)nc1,-7.26%
8,CCC(C)(C)n1nnnc1C(c1ccccc1OC)N1CCSCC1 (centres undefined),6.66%
9,Cc1ccc(C(=O)NC(=S)NCCN2CCOCC2)cc1,65.4% (active)
10,O=C(COc1ccc(-c2ccccc2)cc1)NN=C1CCCC1,-3.72%
11,COc1ccc(CNC2CCCCC2)cc1,72.3% (active)
12,O=C1CC(=O)Nc2cc(S(=O)(=O)N3CCN(c4cccc(C(F)(F)F)c4)CC3)ccc2N1,-5.33%
13,Cc1c(CN2CCCC(C(=O)c3cccc(Cl)c3)C2)c(=O)n(-c2ccccc2)n1C (centres undefined),16.8%
14,Cc1ccc(SCCC(=O)Nc2cc(C)on2)cc1,-6.06%
15,COc1cc(SC)ccc1C(=O)Nc1cc(C)ccn1,25.5%
16,O=C(/C=C/Sc1ncn[nH]1)c1ccc(Cl)cc1,100% (active)
17,CCCc1cc(=O)[nH]c(SCC(=O)OCc2ccccc2)n1,1.09%
18,COc1ccccc1OCC(=O)OCn1c(SC)nnc(C)c1=O,58% (active)
19,NC(=O)COc1ccc(NC(=O)c2ccccc2-c2ccccc2)cc1,10.2%
20,CCCCn1c(=O)c(C(C)=O)c(O)c2ccccc21,-2.04%
21,COc1cccc(NC(=S)NCc2ccccn2)c1,-4.83%
22,COC(=O)/C(NC(C)=O)=C(\C)c1ccc(Cl)cc1,0.11%
23,COc1ccc(-n2c(O)c(C=NCC(c3ccco3)N3CCCC3)c3ccccc3c2=O)cc1OC (centres undefined),2.68%
24,O=C(N/N=C/c1ccc([N+](=O)[O-])o1)c1cccc(S(=O)(=O)N2CCOCC2)c1,99.2% (active)

row,SMILES,inhibition
1,Cc1nnsc1C(=O)Nc1cccc(Cl)c1C,-7.14%
2,O=c1c([N+](=O)[O-])cccn1Cc1ccc(F)cc1Cl,13.1%
3,Cc1c(NC(=O)C(C)OC(=O)c2cc3c4ccccc4n(C)c3s2)c(=O)n(-c2ccccc2)n1C (centres undefined),88.6% (active)
4,Cc1cccc(C)c1N1CCN(S(=O)(=O)N2CCCCC2)CC1,15.9%
5,CC(=O)N1CCCc2cc(S(=O)(=O)CCC(=O)N3CCN(c4ccccc4)CC3)ccc21,-3.41%
6,O=C(CNCc1ccco1)Nc1cc(S(=O)(=O)N2CCOCC2)ccc1N1CCCC1,-1.86%
7,OCCNCc1cccc(OCc2ccccc2Cl)c1,88.8% (active)
8,CCOc1ccc(C(CC(=O)O)n2cnnn2)cc1OC (centres undefined),-5.12%
9,O=C(Cc1ccc(S(=O)(=O)N2CCCC2)s1)NC1CCCCCC1,93.5% (active)
10,N#CC1=C(SCc2ccccc2)NC(=O)C(C#N)C12CCCC2 (centres undefined),-9.59%
11,COCCCNC(=S)NNC(=O)C(O)(c1ccccc1)c1ccccc1,-3.7%
12,COc1ccc(OC)c(NC(=O)CCN2CCC(C)CC2)c1,1.65%
13,COc1ccccc1OCCNC(=O)c1cc([N+](=O)[O-])cc([N+](=O)[O-])c1,93.5% (active)
14,O=C(NCc1nnc(SCC(=O)N2CCCc3ccccc32)o1)c1ccccc1F,-5.95%
15,CNC(=O)c1[nH]cnc1C(=O)N[C@@H](CC(C)C)C(=O)OCc1ccccc1,0.78%
16,CC1CCCC(C)N1/N=C/c1ccccc1OC(F)F (centres undefined),-3.94%
17,C1CC1Cc1noc(CN2CCN(CC3CC3)CC2)n1,15.8%
18,CCC(C)N(C(=O)COC(=O)C1C(C(=O)OC)=C(C)NC(C)=C1C(=O)OC)C1CCS(=O)(=O)C1 (centres undefined),-3.21%
19,O=[N+]([O-])c1cccc(-c2nnc3c4ccccc4c4ccccc4n23)c1,22%
20,Cc1cc(C(C)(C)C)cc(S(=O)(=O)Nc2ccc(C(=O)O)cc2)c1C,-3.3%
21,CCCCc1nc(NCc2ccccc2)c(C#N)c2c1CCCC2,40.6%
22,CC(C)N(Cc1ccccc1)C(=O)COC(=O)c1cnccn1,-4.04%
23,O=C(c1ccccc1Oc1ccccc1)N1CCN(c2ccc(F)cc2)CC1,10.2%
24,CCCOc1ccc(NC(=O)CC2C(=O)N(C)C(=S)N2Cc2ccc3c(c2)OCO3)cc1 (centres undefined),3.31%

row,SMILES,inhibition
1,CCCc1[nH]nc2c1C(c1c(C)nn(-c3ccccc3)c1Cl)C(C#N)=C(N)O2 (centres undefined),8.77%
2,Cc1c(/C=N\NC(=O)c2cc3ccccc3o2)c2ccccc2n1C,9.72%
3,CCCN(C(=O)CSc1nnnn1C)c1c(N)n(Cc2ccccc2)c(=O)[nH]c1=O,-5.81%
4,CC(C)OCC(O)CN1CCN(C(c2ccccc2)c2ccccc2)CC1 (centres undefined),0.57%
5,CC1CCN(S(=O)(=O)c2ccc3ncn(CC(=O)N(C)C4CCCCC4)c(=O)c3c2)CC1,-0.9%
6,CCN(C(=O)COC(=O)c1cc(S(=O)(=O)N2CCc3ccccc32)ccc1OC)C1CCS(=O)(=O)C1 (centres undefined),-4.24%
7,CC1Cc2ccccc2N1C(=O)CSc1nnc(C2CC2)n1C (centres undefined),14.8%
8,CN1CCN(C(=O)CCc2ncc(C(F)(F)F)cc2Cl)CC1,-6.47%
9,COCCN(CCOC)C(=S)Nc1ccccc1Cl,-4.19%
10,Cc1ccc(O)c(NC(=S)NC(=O)COc2ccc(Br)cc2)c1,-2.21%
11,Cc1ccc2c(=O)oc(N(C)C)nc2c1,7.03%
12,COCCC(=O)Nc1ccc2c(c1)CN(C(=O)CCOC)CC2,-5.46%
13,Cc1ccc(S(=O)(=O)CC(=O)Nc2c(C)n(C)n(-c3ccccc3)c2=O)cc1,2.54%
14,Clc1cccc(N=C2NN=C(c3ccc4c(c3)OCCO4)CS2)c1,4.41%
15,Cc1cc(C)n2nc(C(=O)N(C)C(c3ccccc3)c3ccccc3)nc2n1,0.1%
16,CCNC(=S)Nc1ccc(OC(F)(F)F)cc1,-1.95%
17,O=C(Nc1cccc(Cl)c1N1CCOCC1)c1ccc2c(c1)OCCO2,11.1%
18,Cc1[nH]c(=O)c(C(=O)/C=C/c2ccccc2)c2c1CCCC2,98.8% (active)
19,COc1ccc(C(=O)C2CCCN(Cc3cccn3-c3ccccn3)C2)c(C)c1 (centres undefined),99.8% (active)
20,CCOc1ccccc1C(=O)NCCCn1ccnc1,0.51%
21,COc1ccc(CCC(=O)OCC(=O)Nc2ccc(C)c(S(=O)(=O)N(C)C)c2)cc1,-10.7%
22,N#C/C(=C(\O)CCl)c1nnc2n1CCCCC2,-1.52%
23,Cc1cccc(C)c1OCC(=O)NC(Cc1c[nH]c2ccccc12)C(=O)O (centres undefined),-3.57%
24,CCn1c(SCc2ccc(C)cc2)nnc1-c1nn(-c2ccccc2)ccc1=O,5.13%

row,SMILES,inhibition
1,CCOC(=O)Cn1c(=O)oc2cc(S(=O)(=O)N(C)Cc3ccco3)ccc21,98.7% (active)
2,Cc1c(-c2nn(C)c(=O)c3ccccc23)oc2ccc(F)cc2c1=O,94.9% (active)
3,COc1ccccc1CNC(=O)c1cc(=O)c2ccccc2o1,15.9%
4,Cc1cc(C)c2c(n1)nn1c(N3CCOCC3)cc(C)nc21,4.53%
5,COc1ccccc1CNCc1cccs1,7.82%
6,CC(=O)NC(Cc1ccc(F)cc1)C(=O)O (centres undefined),83.9% (active)
7,CSCCC(NC(=O)c1cc([N+](=O)[O-])cc([N+](=O)[O-])c1)c1nc2ccccc2[nH]1 (centres undefined),96.8% (active)
8,COc1ccc(/C=C/C(=O)c2ccc(OC)cc2O)cc1,7.64%
9,C=CCNC(=O)CC12CC3CC(C1)CC(CC(=O)NCC=C)(C3)C2,-6.25%
10,CCc1ccc(NC(=O)N2CCN(c3ccccc3)CC2)cc1,25.5%
11,O=C(O)CCCc1ccccc1,-5.59%
12,CC1(C)CC(=O)c2c(n(S(=O)(=O)c3ccccc3)c3ccc(NS(=O)(=O)c4ccccc4)cc23)C1,98.6% (active)
13,O=C(c1cn(-c2ccccc2)nc1-c1cc2ccccc2oc1=O)N1CCOCC1,-2.51%
14,CCOc1cc2[nH]c(=O)n(Cc3ccc(C(=O)NCCCN4CCCC4=O)cc3)c(=O)c2cc1OCC,-1.97%
15,O=[N+]([O-])c1ccc(C=Nc2ccc(Cl)cc2Cl)s1,100% (active)
16,O=C(CCn1ccc([N+](=O)[O-])n1)Nc1nccs1,11.6%
17,Cc1ccc(-c2csc(NNC(=O)c3ccccc3)n2)cc1,16.8%
18,O=C(NC(=S)Nc1ccc(S(=O)(=O)Nc2ncccn2)cc1)c1cccc(Br)c1,-8.62%
19,C/C(N)=C(/C#N)C(=O)COC(=O)c1cc(-c2cccc(Br)c2)nc2ccccc12,59.9% (active)
20,Cc1cccc(C)c1NC(=O)c1ccc(CN2CCc3ccccc3C2)cc1,73.9% (active)
21,Cc1ccc(-c2nc3c(cnn3-c3ccccc3)c(=O)o2)cc1,-4.66%
22,Cc1ccc(C)n1NC(=O)c1ccc([N+](=O)[O-])cc1,-0.24%
